Assay results taken from PubChem BioAssay (EPA / NIEHS).
Activity calls are given as the source filed them. How the source made its calls: active means hit-call score of the fitted dose curve at least 0.9, where 1 is the maximum; inactive means score below 0.9.

Test: APR_HepG2_MitoMass_72hr: Apredica 72-hour HepG2 Assay for Mitochondrial Mass (AID 2282924);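 further: MitoTracker Red CMXRos stain intensity per cell imaged as mitochondrial mass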
Details: high-content imaging, actives raise or lower the signal
Procedure: APR_HepG2_72hr is a cell-based, multiplexed-readout assay that uses HepG2, a human liver cell line, with measurements taken at 72 hours after chemical dosing in a 384-well plate.APR_HepG2_MitoMass_72hr is one of 10 assay component(s) measured or calculated from the APR_HepG2_72hr assay. It is designed to make measurements of cell phenotype, a form of morphology reporter, as detected with fluorescence intensity signals by HCS Fluorescent Imaging technology.Data from the assay component APR_HepG2_MitoMass_72hr was analyzed into 1 assay endpoint. This assay endpoint, APR_HepG2_MitoMass_72hr, was analyzed with bidirectional fitting relative to DMSO as the negative control and baseline of activity. Using a type of morphology reporter, gain or loss-of-signal activity can be used to understand changes in the signaling. Furthermore, this assay endpoint can be referred to as a primary readout, because this assay has produced multiple assay endpoints where this one serves a signaling function. To generalize the intended target to other relatable targets, this assay endpoint is annotated to the cell morphology intended target family, where the subfamily is organelle conformation.
Cells were treated with dimethyl sulfoxide (DMSO) as a solvent control at a final concentration of 0.5% v/v or with compounds in DMSO with a resulting final DMSO concentration of 0.5% v/v. Compound treatment was done at concentrations of 0.39, 0.78, 1.56, 3.12, 6.24, 12.5, 25, 50, 100, and 200 uM in duplicate on each plate. Cells were treated with compounds for 1, 24, or 72 hr. Carbonyl […] m-chloro-phenylhydrazone (CCCP) and taxol were used as positive controls for mitochondrial function and cytoskeletal stability, respectively; DMSO served as the negative control for this experiment. Cells were fixed by the direct addition of 50 uL formaldehyde in Hank's Balanced Salt Solution (HBSS) to a final concentration of 3.7%. After incubation in the fixation medium for 30 min at room temperature (293-298 K), cells were rinsed twice with HBSS and treated with cell permeabilization buffer (16 uL of 0.5% Triton X-100) for 10 min at room temperature (293-298 K) before labeling. For mitochondrial membrane potential and mitochondrial measurements, pre-fixed cells were incubated with 50 uL of MitoTracker Red CMXRos (Invitrogen) at a concentration of 250 nM for 30 min before fixation. In the remaining cases, post-fixed cells were labeled by incubation with a multiplexed mixture of primary antibodies in HBSS for 60 min at room temperature (293-298 K) to detect immunoreactivity of c-Jun (1:500), phospho-histone H3 (1:100), phospho-histone H2A.x (1:200), p53 (1:400), alpha-tubulin (1:200) and Hoechst 33342 (2 ug/mL). Cells were labeled for multiplexed imaging on two separate plates: a) Hoechst 33342, MitoTracker Red, phospho-histone H3, and alpha-tubulin, and b) Hoechst 33342, phospho-histone H2A.x, and c-Jun. A final rinse with HBSS (50 uL) was performed before analysis. The primary and secondary antibodies for the proteins were phospho-histone H3 (rabbit anti-phospho-histone H3 and FITC-donkey anti-rabbit IgG), phospho-histone H2A.x (mouse anti-phospho-histone H2A.x and FITC-donkey anti-mouse IgG), c-Jun (rabbit anti-phospho-c-Jun and Cy3-donkey anti-rabbit IgG), p53 (sheep anti-p53 and Cy5-donkey anti-sheep IgG), alpha-tubulin (mouse anti-alpha-tubulin and Cy5-donkey anti-mouse IgG). These antibodies are available as the CellCiphr HepG2 assay kit (Millipore).Digital images of each well were captured using a Cellomics ArrayScan VTI (Thermo Scientific Cellomics) (0.8 NA objective, 0.63x optical coupler, and XF-93 filter set) at 20x magnification. The images were acquired using the autofocus feature of the ArrayScan instrument, which entails the following steps. First, the camera focuses on channel 1 (Hoechst 33342), where nuclei are identified. Second, a Z offset of 1 um is used for capturing mitochondria (MitoTracker Red). […]

Structure (SMILES)	outcome	AC50
CCCCCCCCCCCCCCCO	inactive	–
CC(C)CCO	inactive	–
COc1ccc2sc(C(=O)Nc3nnn[nH]3)c(OC(C)C)c2c1	inactive	–
Cc1ccc(N)cc1O	inactive	–
O=c1n(CC2CO2)c(=O)n(CC2CO2)c(=O)n1CC1CO1 (stereo not given)	–	50 µM (active)
CC(=O)c1ccc2c(c1)[C@H](NC(=O)c1ccc(F)cc1)[C@@H](O)C(C)(C)O2	inactive	–
O=C1CCC(N2C(=O)c3ccccc3C2=O)C(=O)N1 (stereo not given)	inactive	–
CC[C@H](C)C(=O)O[C@H]1C[C@@H](C)C=C2C=C[C@H](C)[C@H](CC[C@@H]3C[C@@H](O)CC(=O)O3)[C@H]21	–	131 µM (active)
CC(=O)OC[C@H]1O[C@@](COC(C)=O)(O[C@H]2O[C@H](COC(C)=O)[C@@H](OC(C)=O)[C@H](OC(C)=O)[C@H]2OC(C)=O)[C@@H](OC(C)=O)[C@@H]1OC(C)=O	inactive	–
Cc1ccc(C)c(O)c1	inactive	–
COc1ccc(/C=C/S(=O)(=O)NC(=O)c2ccc(C)cc2Cl)cc1	inactive	–
CCOC(=O)CC(CC(=O)OCC)(OC(C)=O)C(=O)OCC	inactive	–
COc1cccc(-c2ccc(/C=C\CN3CCCCCC3)cc2Cl)c1	inactive	–
Clc1nc(Cl)c(Cl)c(Cl)c1Cl	–	89.9 µM (active)
CCCCCCc1ccc(O)cc1O	inactive	–
NC(=O)NO	inactive	–
CCCN(C1CCN(C(=O)C2CCNCC2)CC1)[C@@H]1CCc2ccc(OC)cc2C1	–	111 µM (active)
Nc1cccc(N)c1	inactive	–
O=C(O)CCN(C1(C(=O)NO)CCCC1)S(=O)(=O)c1ccc(Oc2ccc(F)cc2)cc1	inactive	–
CC(C)CCCCCCOC(=O)c1ccc(C(=O)OCCCCCCC(C)C)c(C(=O)OCCCCCCC(C)C)c1	inactive	–

Structure (SMILES)	outcome	AC50
Nc1nc2ncc(CNc3ccc(C(=O)N[C@@H](CCC(=O)O)C(=O)O)cc3)nc2c(=O)[nH]1	inactive	–
CCOC(=O)COc1ccc2c(c1)CC(NCC(O)c1cccc(Cl)c1)CC2 (stereo not given)	inactive	–
COC(=O)c1ccccc1O	inactive	–
Nc1ccc(Nc2ccccc2)cc1	inactive	–
CC[C@H]1CC[C@H](NCc2cc3c(cc2OC)[C@H]2C[C@H]2C(=O)N3C)[C@H](c2ccccc2)N1	inactive	–
COC(=O)CC(=O)OC	inactive	–
CC(=O)OCCC(C)C	inactive	–
CCCCCCCCCCCCc1ccccc1	inactive	–
CN(C)c1ccc(Cc2ccc(N(C)C)cc2)cc1	inactive	–
CCCC(=O)OCC	inactive	–
CN(C)c1ccc(N=NS(=O)(=O)O)cc1	inactive	–
CC(C)c1cccc(C(C)C)c1N1C(=O)c2ccc(O)cc2C1=O	inactive	–
Fc1ccccc1[C@@H](F)COC1CCC(Nc2ncnc3[nH]ncc23)CC1 (stereo not given in full)	inactive	–
CC(C)CC(C)(O)C#CC(C)(O)CC(C)C (stereo not given)	inactive	–
COCCOCCOCCOC	inactive	–
O=C1CCCCCN1	inactive	–
O=C(O)c1cc(N=Nc2ccc(S(=O)(=O)Nc3ccccn3)cc2)ccc1O	inactive	–
C=CC(=C)CCC=C(C)C	inactive	–
COc1ccc(-n2nc(C(F)F)cc2-c2ccc(S(C)=O)cc2)cc1 (stereo not given)	–	36.8 µM (active)
Cn1c(=O)c2c(ncn2C)n(C)c1=O	inactive	–
